Screening results: PubChem, several laboratories
A selection: hits, their analogues and other compounds. The true share with any hit is near 2.1%.
PfHsp40 rescue – rescue of yeast from PfHsp40 toxicity, primary screen, S. cerevisiae, ATP luminescence; S. cerevisiae expressing PfHsp40, growth rescue; growth rescue, % at 12.5 µM; actives 0.68% (n = 340,000); AID 504582, 2011; in the data active means growth rescue above about 28%, passing the limit was not always enough; inconclusive means no clear call, values can overlap the other calls;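 further: yeast W303a lacking pdr1 and pdr3 grown in galactose medium; growth measured after three days at 30 °C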
Sa RN4220 lethal – growth inhibition of S. aureus RN4220, primary screen, OD600. 16 h. actives 0.33% (n = 330,000). inhibition, % (concentration not given with the values); in the data active means inhibition above about 85%;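 further: plate controls were untreated cells for no effect and reference antibiotic for full effect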
PrP 5UTR inh – inhibition of PrP 5' UTR reporter expression. cell-based PrP 5' UTR mRNA reporter, plate reader. inhibition, % (test concentration not listed). actives 0.35% (n = 340,000); in the data active means inhibition above about 52%; further: 0 = median of the neutral control wells
CCHF vOTU inh – CCHFV vOTU protease inhibitors, primary screen, biochemical, Pep-AMC substrate, fluorescence; inhibition, % at 11.5 µM; actives 0.55% (n = 370,000); AID 651958, 2012; in the data active means inhibition above about 30%; further: 0% = vehicle wells with enzyme and 100% = no enzyme wells
PrPC surface inh – inhibitors of human cell surface prion protein PrPC, primary screen, cell-based, TR-FRET. actives 0.43% (n = 370,000). inhibition, % at 13.8 µM. TR-FRET read-out. AID 720596, 2013. Major prion protein (Homo sapiens), P04156; in the data active means inhibition above about 24%; further: 0% = median of the test wells and 100% = reference compound wells
ugtP null kill – growth inhibition of ugtP-null S. aureus, primary screen, RN4220 ugtP deletion, OD600; 16 h; growth inhibition, % (test concentration not listed); actives 0.54% (n = 330,000); AID 1259309, 2017; in the data active means growth inhibition above about 68%;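 further: plate controls were untreated wells for no effect and antibiotic for full effect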
The depositor's hits bear a star; ? = inconclusive; . = no result given.

SMILES	PfHsp40 rescue	Sa RN4220 lethal	PrP 5UTR inh	CCHF vOTU inh	PrPC surface inh	ugtP null kill
O=[N+]([O-])c1cc(C(F)(F)F)ccc1NCCNC(=S)Nc1ccc(Cl)cc1	?	85*	-20	-6	-4	90*
CN(C)S(=O)(=O)c1ccc2c(c1)nc(CCC(=O)NCc1ccc(Cl)cc1)n2C	45*	6	13	11	8	4
CCCCCCCCN1C(=O)[C@H](CC(=O)N2CCCCC2)C[C@@]2(C(=O)OCC)CCCC=C12	.	.	.	28	2	.
O=C(c1oc(=O)c2ccccc2c1-c1ccccc1)N1CCN(C2CCCCC2)CC1	0	3	10	1	-11	8
CCOc1cc(C=O)c(Br)cc1OC1CCCC1	0	-9	-2	3	3	87*
N=C1/C(=C/c2cccs2)C(=O)N=C2SN=C(SCc3ccccc3)N12	-1	83	3	14	4	83*
CCOc1ccc(NC(=O)CN2C(=O)SC(=Cc3cccn3C)C2=O)cc1	.	1	.	.	.	-5
CCc1ccc(C(=O)/C=C/c2ccc([N+](=O)[O-])o2)cc1	120*	24	-6	0	4	60
C/C(=N\NC(=S)NCCc1ccccc1)c1cccs1	96*	.	-6	7	-5	.
Cc1cccc(OCCOc2ccc(C=NNC(=O)Cc3nnc(N)s3)cc2)c1	.	2	.	.	.	-9
O=C(OCc1ccccc1)N1CCC2CC1c1c(Cl)cccc12 (stereo unspecified)	32*	11	-10	6	-5	9
CCc1c(C)nc2ccc(Br)cc2c1SCCC#N	1	8	-17	1	47*	6
CC(NC(=O)c1[nH]cnc1C(=O)Nc1ccon1)c1ccccc1 (stereo unspecified)	.	6	.	.	.	0
CCCOC(=O)c1c(-c2ccccc2)nc(CC)c(C(=O)SCC)c1CCC	0	-2	7	6	-2	95*
Cc1ccc(/C=C2/C(=O)c3ccc(C(=O)O)cc3C2=O)o1	45*	3	-11	0	-8	6
O=C(NCC1CC1(Cl)Cl)Nc1ccc(Cl)c(Cl)c1 (stereo unspecified)	304*	57	-38	6	13	51
COc1ccc(OC)c(C=NNC(=O)CCc2ccc(O)c(O)c2)c1	.	1	.	.	.	3
Cc1cc(C)cc(NC(=O)CSc2nc3[nH]c(=O)cc(O)c3s2)c1	38*	6	-31	2	-5	14
O=C(Cc1ccccc1)NN=Cc1ccc(OC(=O)/C=C\c2ccco2)cc1	.	11	.	.	.	-21
COc1ccccc1NS(=O)(=O)c1cccc(C(=O)N2CCN(C/C=C/c3ccccc3)CC2)c1	0	-8	-19	0	-2	7
Cc1cccc(Nc2nc(N)c([N+](=O)[O-])c(N3CC(C)CC(C)C3)n2)c1 (stereo unspecified)	64*	-1	-9	13	0	57
CC=C(C)C(=O)NCCN1C2=NCC(Cc3ccc(O)cc3)N2CC1Cc1ccc(OC)cc1 (stereo unspecified)	.	8	.	.	.	-2
Nc1ccc(Nc2ccccc2)c(S(=O)(=O)O)c1	41*	.	.	-20	1	.
C(=N\Nc1nc2ccccc2[nH]1)/c1ccc2c(c1)OCCO2	1	.	-25	10	-2	.
Cc1nn(C(C)(C)C)c(C)c1C=NOC(=O)Nc1ccc(Cl)c(Cl)c1	.	-10	.	.	.	-39
SMILES	PfHsp40 rescue	Sa RN4220 lethal	PrP 5UTR inh	CCHF vOTU inh	PrPC surface inh	ugtP null kill
COc1ccc(C2=NN(c3ccc(C(=O)O)cc3)C(c3ccc(OC)c(OC)c3)C2)cc1 (stereo unspecified)	112*	13	3	-221	-3	-5
O=C(/C=C/c1ccc(S(=O)(=O)N2CCOCC2)cc1)NC(=S)Nc1ccc(N2CCOCC2)cc1	46*	2	-12	-2	4	0
Cc1ccc(C(=O)Nc2scc(-c3ccccc3)c2C(=O)O)cc1	119*	11	-20	7	-1	-9
CC(=O)O[C@]1(C(C)=O)CCC2C3C=C(Cl)C4=CC(=O)C5CC5[C@]4(C)C3CC[C@@]21C (stereo partly specified)	.	6	.	.	.	-2
COC(=O)C1=C(c2ccc(F)cc2OCc2ccccc2)CC2CCC1N2C(=O)NC(C)C (stereo unspecified)	.	-1	.	.	.	-10
COc1ccc(C(C#N)=C2C=C(Cl)C(=NO)C=C2Cl)cc1	.	.	.	-9	6	.
O=C(O)C/C(=C\c1ccc(Cl)cc1)c1nc2ccccc2o1	135*	18	-19	7	-7	-13
CCOC(=O)C1C2COc3cc(OC)ccc3C2N2C(=O)CN(C)C(=O)[C@@]12C (stereo partly specified)	.	5	.	.	.	4
Cn1cc(Cl)c(C(=O)NN=Cc2ccc(OS(=O)(=O)c3ccccc3)cc2)n1	.	1	.	.	.	5
COc1ccc(NC=CC(=O)c2ccc(Oc3ncccn3)cc2)cc1	.	4	.	.	.	0
CC(=O)Nc1ccc(Nc2cc(C)nc3c(-c4ccccc4)c(C)nn23)cc1	2	5	-6	-13	4	-3
COc1ccc(-c2ccc3c(c2)C2CC3CCN2Cc2ccc(OC(F)(F)F)cc2)cc1 (stereo unspecified)	-2	-3	-25	-5	5	89*
COc1ccc(NC(=O)c2cccc(OS(=O)(=O)N(C)C)c2)cc1	1	0	-30	3	9	3
Cc1c(C)c2c(C)nn(-c3ccccc3)c2[nH]c1=O	0	5	-16	-3	0	-5
CCOC(=O)N1CCN(c2cc(C)c(C(C)=O)cc2F)CC1	-1	9	-19	2	-4	-5
O=[N+]([O-])c1ccc(Oc2ccc(S(=O)(=O)Nc3ccccc3)cc2)cc1	388*	4	-20	.	.	44
CC1(C)C2CCC1(C)C(OCC[N+](C)(C)CC(=O)OC1CCCCC1)C2 (stereo unspecified)	0	77	-8	2	13	100*
O=C1OC(c2ccccc2)=NC12CC2c1ccc(Cl)cc1 (stereo unspecified)	255*	-1	-14	9	4	3
O=C(CC(=O)c1ccccc1O)c1ccc(F)cc1	0	84	-28	5	11	90*
CC(C)COC(=O)c1ccccc1C(=O)OCC(C)C	0	3	-4	-1	-5	5
COc1ccc(-c2cc(C(=O)N3CCN(c4ccccc4F)CC3)c3ccccc3n2)c(OC)c1	376*	-1	-9	4	2	11
N#C/C(=C\c1c[nH]c2ccccc12)C(N)=O	1	3	-24	2	-18	-1
CCCOc1cccc(C(=O)NC(=S)Nc2ccc(N3CCN(C)CC3)cc2)c1	0	9	-21	2	-18	95*
O=C(NC(=S)Nc1ccc(Oc2ccccc2)cc1)c1ccc(Cl)cc1	-1	-7	-75	-8	0	98*
c1ccc(CSC2=NNC(c3ccccn3)S2)cc1 (stereo unspecified)	93*	5	-28	25	10	7
CNC(=S)NN=Cc1c2ccccc2c(Cl)c2ccccc12	.	-1	.	.	.	2
COc1cccc(C2CN(c3ccc(F)cc3F)N=C2c2cccs2)c1OC (stereo unspecified)	0	-14	-11	-47	7	88*
